Test results: ChEMBL document CHEMBL1201862, “PubChem BioAssay data set” (2004)
About 4,800 (8.9%) of roughly 54,000 sequences were called active. Cut-off read from the data, not from the text of the source: active = GI50 up to about 1.1 µM and inactive = higher. These entries were drawn from the full list. Measured potencies and affinities stand elsewhere.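 In this assay, cells in 96-well plates receive the compound at five concentrations for 48 hours. Endpoints are linearly interpolated between the surrounding concentrations. GI50 is the concentration that inhibits growth by half.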

System: RPMI-8226
Experiment: NCI tumour cell line growth inhibition, 48 h

In order of rising GI50:
1. [Bis(aminomethyl)tetramethylenesilane]tetrachloropaltinum(IV), CHEMBL2146189  1100 nM
2. [Bis(aminomethyl)ethylmethylsilane]tetrachloroplatinum(IV), CHEMBL2146192  1320 nM
3. [Bis(aminomethyl)diethylsilane]tetrachloroplatinum(IV), CHEMBL2146203  1620 nM
4. [Bis(aminomethyl)pentamethylenesilane]dichloropaltinum(II), CHEMBL2146202  1920 nM
5. cis-Bis[[(trimethylsilyl)methyl]amino]tetrachloroplatinum(IV), CHEMBL2146191  1940 nM
6. [Bis(aminomethyl)dimethylsilane]tetrachloroplatinum(IV), CHEMBL2146190  2110 nM
7. CISPLATIN, CHEMBL11359  4290 nM
8. [Bis(aminomethyl)pentamethylenesilane]tetrachloropaltinum(IV), CHEMBL2146204  4530 nM
9. [Bis(aminomethyl)tetramethylenesilane]dichloropaltinum(II), CHEMBL2146205  9860 nM
10. [Bis(aminomethyl)dimethylsilane]dichloroplatinum (II), CHEMBL2146201  12200 nM
11. mu-(1,7-nanodiamine-N,N')bis-(cis-aminedichloroplatimum (II)), CHEMBL2146215  26200 nM
